This passage reports Potency and outcome results from PubChem BioAssay (NCATS).

Experiment [1] in a line: qHTS to identify inhibitors of the type 1 interferon - major histocompatibility complex class I in skeletal muscle: primary screen against the NCATS Mechanism Interrogation Plate v5.0 (MIPE) Libary (AID 1347411). Further: nearly all actives have a fitted effect of over 65% in size. Further: potency means the concentration at half of the fitted maximal effect. The essentials:
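Immortalized human myoblasts (C25cl48) with HiBit knocked into endogenous HLA-B*08:01 were stimulated with 4 ng/ml IFN-beta and given compounds in 11-point 1:3 titration from 46 uM. After 24 h at 37 C, lytic HiBiT luminescence was read.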

Experiment [2] addresses Protein phosphatase 1D (Homo sapiens) (UniProt O15297). The experiment is described as follows: RapidFire Mass Spectrometry qHTS Assay for Modulators of WT P53-Induced Phosphatase 1 (WIP1) (AID 1347424).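 Further: amount of dephosphorylated VEPPL-S-QETFS peptide product formed by WIP1.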 Further: potency means the concentration at half of the fitted maximal effect. The essentials: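 10 nM WIP1 + cpd, 1 h RT; + 2 uM VEPPL-pS-QETFS, 5 min RT; stop 0.5% formic acid; labelled product standard 1 uM; RapidFire MS. Buffer 50 mM Tris pH 7.5, 30 mM MgCl2, 1 mM TCEP.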
For orientation: In qHTS, concentration-response curves come from the screen itself.

Experiment [3] shares this target. Description: Rhodamine-PBP qHTS Assay for Modulators of WT P53-Induced Phosphatase 1 (WIP1) (AID 1347425). The essentials: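 Steps: enzyme with Rh-PBP sensor and compounds, room-temperature incubation of 1 hr, baseline read, addition of VEPPL-pS-QETFS (10 uM final), kinetic fluorescence reads at 525/598 nm. Activity equals final minus baseline signal.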
A short description of experiment [4]: Validation qHTS assay for inhibitors of Activation Induced Cytidine Deaminase (AID): UDG Counterscreen signal (AID 1347427). The essentials:
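Counterscreen read of UDG activity (2 U/mL, 4/3x) in the FRET deamination format with AID (1 uM, 4/3x), DJC20/DJC23 substrates (250 nM, 4x), 4 h at room temperature. NaOH stop, fluorescence at 560 ex/665 em.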

For experiment [5], the target named is Single-stranded DNA cytosine deaminase (Homo sapiens) (UniProt Q9GZX7). The experiment is described as follows: Validation qHTS assay for inhibitors of Activation Induced Cytidine Deaminase (AID): AID signal (AID 1347429). Further: potency means the concentration at half of the fitted maximal effect. In outline:
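FRET deamination assay: 1 uM AID (4/3x stock) with UDG, compound up to 114 uM, then 250 nM DJC20/DJC23 substrate (4x stock) for 4 hr at room temperature. NaOH added, 30 min; fluorescence read 540/590 nm.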

Experiment [6] is described as follows: Primary qHTS for inhibitors of La Crosse Virus (LACV) - induced cell death in SH-SY5Y cells (AID 1508616).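 Further: top concentration of the series differs between compounds; higher means more rescue of cells from virus-induced death.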 The essentials:
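SH-SY5Y cells (6000/well) plated 24 h, then given compounds by pin transfer and LACV at 0.01 MOI for 6 days at 37C. Viability measured by ATPLite luminescence, normalized to infected DMSO and uninfected DMSO.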

For experiment [7], the target named is Calcium and integrin-binding protein 1 (Homo sapiens) (UniProt Q99828). The experiment is described as follows: Validation qHTS for Identification of Calcium Integrin Binding protein 1 (CIB1) Competitor (AID 1508618). Further: potency means the concentration at half of the fitted maximal effect. In outline: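 In this qHTS validation, the LOPAC set (up to 114 uM) was tested for blocking CIB1 binding to a fluorescein-tagged alphaIIb peptide, with FP detection at 480/540 nm.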
Chain of Calcium and integrin-binding protein 1 (Homo sapiens) (Q99828 whole entry, looked up): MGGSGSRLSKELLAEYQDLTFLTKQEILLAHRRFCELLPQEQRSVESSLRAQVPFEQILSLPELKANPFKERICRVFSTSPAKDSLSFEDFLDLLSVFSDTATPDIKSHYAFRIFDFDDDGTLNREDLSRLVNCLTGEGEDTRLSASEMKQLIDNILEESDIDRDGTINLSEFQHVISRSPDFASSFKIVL

Experiment [8] can be described thus: Confirmatory qHTS for small molecule stabilizers of the endoplasmic reticulum resident proteome: Secreted ER Calcium Modulated Protein (SERCaMP) assay (AID 1508628). Further: nearly all actives have a fitted effect of over 40% in size. Further: potency means the concentration at half of the fitted maximal effect. The essentials: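 SH-SY5Y cells stably expressing GLuc-SERCaMP, treated 16 h with compound (primary 1.53, 7.67, 38.3 uM; confirmation 11 concentrations, up to 76.6 uM), then 100 nM thapsigargin for 4 h. Secreted Gaussia luciferase in medium read by coelenterazine luminescence.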

Experiment [9] concerns the target Calcium and integrin-binding protein 1 (Homo sapiens) (UniProt Q99828). The experiment is described as follows: Primary qHTS for Identification of Calcium Integrin Binding Protein 1 (CIB1) Competitor (AID 1508620).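 Further: GST tagged CIB1 binding a fluorescein labelled alphaIIb integrin peptide tracer; top concentration of the series differs between compounds.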 In outline:
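CIB1-GST (1 uM final) and compound incubated 15 min at room temperature before adding FITC-alphaIIb peptide tracer (100 nM final). Competition for binding read by fluorescence polarization (ex 480, em 540) after another 15 min at room temperature.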

Results filed as inconclusive are left out. Activity calls are given as the source filed them. The call rests on the fitted dose curve; in most records, active means well fitted curve in the direction sought with a large enough effect; inconclusive means small, poorly fitted or top-dose-only effect, or another doubt; inactive means no such curve, though single readings can be large; an effect the other way counts as inactive or inconclusive.

Chain of Single-stranded DNA cytosine deaminase (Homo sapiens) (Q9GZX7 whole entry, looked up): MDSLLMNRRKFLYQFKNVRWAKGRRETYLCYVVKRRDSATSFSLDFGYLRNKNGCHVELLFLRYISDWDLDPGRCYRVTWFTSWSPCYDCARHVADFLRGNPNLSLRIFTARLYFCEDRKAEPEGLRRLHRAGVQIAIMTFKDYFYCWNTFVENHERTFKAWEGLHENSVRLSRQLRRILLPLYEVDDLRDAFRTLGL
Chain of Protein phosphatase 1D (Homo sapiens) (O15297 whole entry, looked up): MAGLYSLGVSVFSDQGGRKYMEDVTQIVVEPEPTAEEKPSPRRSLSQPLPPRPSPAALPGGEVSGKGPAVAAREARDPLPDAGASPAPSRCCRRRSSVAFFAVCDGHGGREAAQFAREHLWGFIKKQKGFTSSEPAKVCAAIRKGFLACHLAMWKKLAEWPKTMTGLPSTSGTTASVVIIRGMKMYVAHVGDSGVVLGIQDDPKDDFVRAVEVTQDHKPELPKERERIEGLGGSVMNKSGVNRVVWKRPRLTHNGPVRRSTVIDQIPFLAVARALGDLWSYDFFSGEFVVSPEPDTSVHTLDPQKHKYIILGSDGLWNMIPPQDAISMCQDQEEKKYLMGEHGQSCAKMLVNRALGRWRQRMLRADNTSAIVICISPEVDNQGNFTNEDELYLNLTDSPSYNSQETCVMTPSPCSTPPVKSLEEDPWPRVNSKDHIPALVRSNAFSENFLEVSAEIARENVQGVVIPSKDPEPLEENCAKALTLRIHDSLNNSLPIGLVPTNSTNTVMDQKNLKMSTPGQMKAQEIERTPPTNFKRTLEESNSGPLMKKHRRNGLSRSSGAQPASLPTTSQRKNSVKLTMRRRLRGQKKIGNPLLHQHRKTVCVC

For the compound `CCCNCC(O)COc1ccccc1C(=O)CCc1ccccc1` (configuration not stated), the Potency result in experiment [1], in experiment [2], in experiment [4], in [5], in experiment [6] and in experiment [7] was “inactive” each time. In addition, the Potency entry in experiment [8] is “inactive”. Further, the compound was classed as inactive in experiment [3].

Consider `CC(C)(C)C(=O)Oc1ccc(S(=O)(=O)Nc2ccccc2C(=O)NCC(=O)O)cc1`, for which the Potency entry in experiment [1], in experiment [2], in experiment [6], in [7] and in [9] was “inactive” in each case. In experiment [3], the outcome was inactive.

On to `Cc1cc(C(C)(C)C)c(O)c(C)c1CC1=NCCN1`, for which the Potency result in experiment [1], in experiment [2], in experiment [4], in [5], in experiment [6] and in experiment [7] was “inactive” each time. Further, the Potency entry in experiment [9] was “inactive”. Moreover, the compound was classed as inactive in experiment [3].

Regarding `CC1COc2c(N3CCN(C)CC3)c(F)cc3c(=O)c(C(=O)O)cn1c23` (configuration not stated), the Potency entry in experiment [1], in [2] and in experiment [6] was “inactive” each time. The outcome in experiment [3] was inactive.

`CC(COc1ccccc1)N(CCCl)Cc1ccccc1` (configuration not stated): the Potency result in experiment [1], in [2], in [4], in experiment [5], in experiment [6] and in experiment [9] was “inactive” in each case. The compound was called inactive in experiment [3].

For `Nc1nc2c(ncn2COC(CO)CO)c(=O)[nH]1`, the Potency entry in [1], in experiment [2], in experiment [6], in [7] and in experiment [9] was “inactive” in each case. Moreover, the outcome in [3] was inactive.

In the case of `NCCCCCC(=O)O`, the Potency entry in experiment [1], in [2], in [4], in [5], in [6] and in experiment [7] was “inactive” in each case. For the same compound, in experiment [9], the Potency result was “inactive”. Further, the compound was called inactive in experiment [3].

As for `O=c1c(-c2ccc(O)cc2)coc2cc(O)cc(O)c12`, the Potency in experiment [1] was 9.51 µM (active). The Potency result in experiment [2], in experiment [4], in experiment [5], in experiment [6], in [7] and in experiment [9] was “inactive” in each case. Besides, the compound was called inactive in [3].

On to `CC(C)NCC(O)c1ccc(O)c(O)c1` (configuration not stated), for which the Potency entry in [1], in experiment [2], in experiment [4], in [5], in experiment [6] and in [7] was “inactive” in each case. Further, the Potency result in [9] and in [8] was “inactive” in each case. For the same compound, the call in experiment [3] was inactive.

`CS(=O)(=O)CCNCc1ccc(-c2ccc3ncnc(Nc4ccc(OCc5cccc(F)c5)c(Cl)c4)c3c2)o1`: in [1], the Potency is 33 µM (active). For the same compound, the Potency result in experiment [2], in experiment [6] and in experiment [8] was “inactive” in each case. The compound was classed as inactive in experiment [3].

On to `CS(=O)(=O)Nc1ccc([N+](=O)[O-])cc1Oc1ccccc1`, for which the Potency entry in experiment [2], in experiment [4], in [5] and in experiment [6] was “inactive” throughout. For the same compound, the compound was classed as inactive in [3].

Turning to `CCOC(=O)Nc1ccc(NCc2ccc(F)cc2)nc1N`, the Potency result in [1], in experiment [2], in [6] and in experiment [9] was “inactive” in each case.

As for `Cc1ccc(C(=O)Nc2ccc(S(=O)(=O)O)c3cc(S(=O)(=O)O)cc(S(=O)(=O)O)c23)cc1NC(=O)c1cccc(NC(=O)Nc2cccc(C(=O)Nc3cc(C(=O)Nc4ccc(S(=O)(=O)O)c5cc(S(=O)(=O)O)cc(S(=O)(=O)O)c45)ccc3C)c2)c1`, the Potency result in experiment [1], in experiment [4] and in [6] was “inactive” each time. The Potency was 3.98 µM (active) in experiment [2], 11.2 µM (active) in experiment [5] and 15.8 µM (active) in experiment [8].

Consider `CN(Cc1cnc2nc(N)nc(N)c2n1)c1ccc(C(=O)N[C@@H](CCC(=O)O)C(=O)O)cc1`, for which the Potency entry in experiment [1], in experiment [2], in experiment [4], in experiment [5], in experiment [6] and in experiment [9] was “inactive” in each case. The result in experiment [3] was inactive.

Turning to `O=C(c1ccc(OCCN2CCCCC2)cc1)c1c(-c2ccc(O)cc2)sc2cc(O)ccc12`, the Potency result in [1], in experiment [2], in [4], in experiment [5], in experiment [6] and in experiment [7] was “inactive” each time. Moreover, the Potency entry in [8] is “inactive”. Further, in [3], the result was inactive.

Take `CC(=O)OCC(CCn1cnc2cnc(N)nc21)COC(C)=O`: the Potency result in [1], in experiment [2], in experiment [6], in experiment [7] and in [9] was “inactive” each time. Moreover, in experiment [3], the outcome was inactive.

Turning to `CN(C)c1nc(N(C)C)nc(N(C)C)n1`, the Potency result in experiment [1], in [2], in experiment [4], in experiment [5], in experiment [6] and in experiment [7] was “inactive” throughout. Besides, the Potency entry in experiment [9] is “inactive”. Also, the compound was called inactive in experiment [3].

As to `NC12CC3CC(CC(C3)C1)C2`, the Potency result in [1], in experiment [2], in [4], in [5], in [6] and in experiment [7] was “inactive” each time. The Potency entry in [9] and in experiment [8] was “inactive” each time. In addition, the result in [3] was inactive.

As to `C[C@](N)(Cc1ccc(O)c(O)c1)C(=O)O`, the Potency entry in [1], in [4], in experiment [5], in experiment [6] and in [7] was “inactive” throughout.

For `O=c1c(O)c(-c2ccc(O)c(O)c2)oc2cc(O)cc(O)c12`, the Potency entry in experiment [1], in [2], in experiment [4], in [5], in [6] and in experiment [9] was “inactive” each time.

For the compound `CC#C[C@]1(O)CC[C@H]2[C@@H]3CCC4=CC(=O)CCC4=C3[C@@H](c3ccc(N(C)C)cc3)C[C@@]21C`, the Potency result in experiment [1], in [2], in experiment [4], in experiment [5], in experiment [6] and in experiment [7] was “inactive” throughout. Also, the Potency entry in experiment [9] is “inactive”. Besides, the result in [3] was inactive.

As to `Cc1ccccc1N1C(=O)c2cc(S(N)(=O)=O)c(Cl)cc2NC1C` (configuration not stated), the Potency entry in experiment [1], in [2], in experiment [4], in [5], in experiment [6] and in [9] was “inactive” each time. In addition, the compound was classed as inactive in experiment [3].

With `COc1cc2c(c(OC)c1OC)-c1ccc(OC)c(=O)cc1[C@@H](NC(C)=O)CC2`, the Potency result in experiment [2], in experiment [4], in experiment [5], in experiment [6] and in [7] was “inactive” throughout. In addition, in experiment [3], the outcome was inactive.

Turning to `OCCN1CCN(CCCN2c3ccccc3Sc3ccc(C(F)(F)F)cc32)CC1`, the Potency entry in experiment [2], in experiment [4], in experiment [5], in experiment [6] and in [9] was “inactive” in each case. Further, the compound was classed as inactive in [3].

With `CC[C@@]1(O)C(=O)OCc2c1cc1n(c2=O)Cc2cc3c(CN(C)C)c(O)ccc3nc2-1`, the Potency result in [2] and in experiment [6] was “inactive” throughout. The result in [3] was inactive. For the same compound, the Potency in [7] is 14.1 µM (active).

In the case of `CN1C2CCC1CC(OC(=O)C(CO)c1ccccc1)C2` (configuration not stated), the Potency result in experiment [6] and in [7] was “inactive” each time. Further, the Potency in [8] is 39.8 µM (active).
